C_diff_growth: C. difficile growth inhibition; Clostridium difficile clinical isolate growth, OD600, 24 h; stronger effect = lower value; growth activity, negative = inhibition, % at 16 µg/mL (by protocol); 86,000 tested, 0.25% active; AID 1259249;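 active means mean growth activity at or below -80% and every replicate also at or below -80%; inconclusive means mean at or below -80% but some replicate above -80%; inactive means mean growth activity above -80%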;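 further: 0% = DMSO wells and -100% = levofloxacin 16 µg/mL wells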
T_cruzi_growth: T. cruzi proliferation inhibition. T. cruzi beta-gal in NIH3T3, GalScreen luminescence, 90 h. inhibition, % at 8.34 µM. 77,000 tested, 5.9% active. AID 624255;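 active means mean inhibition above about 93%, with at least 55% of replicates each passing it, limit read from the data, passing the limit was not always enough; inconclusive means only one of those two conditions holds; inactive means neither condition holds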
Pf_Dd2_growth: inhibitors of Plasmodium falciparum Dd2 growth; P. falciparum Dd2 growth, SYBR Green, 72 h; stronger effect = lower value; activity change, % at 10 µM; 94,000 tested, 2.3% active; in the data active means activity change below about -80%; inconclusive means no clear call, values can overlap the other calls
An asterisk follows results filed as active; ? = inconclusive; / = no result given. A selection: hits, their analogues and other compounds. The true share with any hit is near 6.7%.

SMILES C_diff_growth T_cruzi_growth Pf_Dd2_growth
COc1ccc2c3c(n(C)c2c1)[C@H](CO)N(C(=O)Cc1ccccc1)CC31CN(C(=O)Cc2ccccc2)C1 9 / -83*
CCC(=O)N[C@@H]1CC[C@@H](CCNC(=O)Nc2ccc(C(F)(F)F)cc2)O[C@@H]1CO / 12 0
Cc1ccc(S(=O)(=O)N2CC[C@@H]3[C@H](CO)Nc4ccc(C#Cc5cccc(F)c5)cc4[C@@H]32)cc1 -1 71 -3
COc1ccc2c3c([nH]c2c1)[C@@H](CO)N(C(=O)Nc1ccccc1F)CC31CCN(C(C)=O)CC1 3 / -12
O=C(C[C@H]1CC[C@H]2[C@@H](COC[C@H](O)CN2C(=O)c2ccc(F)cc2)O1)N1CCOCC1 / 15 1
CCCNC(=O)Nc1ccc2c(c1)C(=O)N(C)C[C@H](OC)[C@H](C)CN(C(=O)C1CCCCC1)[C@H](C)CO2 -3 -25 48
CCCC#Cc1ccc2c(c1)O[C@@H](CN(C)CC1CC1)[C@@H](C)CN([C@@H](C)CO)S2(=O)=O / 31 -62
COc1ccc(S(=O)(=O)N(C)C[C@@H]2OCc3cnnn3CCCC(=O)N([C@H](C)CO)C[C@H]2C)cc1 2 -35 9
C[C@@H]1CN([C@@H](C)CO)S(=O)(=O)c2ccc(C3=CCCC3)cc2O[C@@H]1CN(C)C(=O)Nc1ccc2c(c1)OCO2 0 81 -22
C[C@@H]1CCCCO[C@@H](CN(C)S(=O)(=O)c2ccc(F)cc2)[C@@H](C)CN([C@@H](C)CO)C(=O)c2cc(NC(=O)Nc3cccc4ccccc34)ccc2O1 4 61 -84*
COc1ccc2c3c([nH]c2c1)[C@H](CO)N(C(=O)C1CCOCC1)CC31CCN(Cc2nccs2)CC1 -4 / -88*
COc1cccc(C(=O)N2C[C@H]3[C@@H](c4ccccc42)[C@@H](CO)N3C(C)=O)c1 -2 53 4
C[C@@H]1CN([C@@H](C)CO)S(=O)(=O)c2ccc(-c3ccc(C(=O)N(C)C)cc3)cc2O[C@H]1CN(C)C(=O)C1CCC1 1 1 -36
O=C(c1ccncc1)N1CC(=O)N2[C@H](C1)[C@@H](c1ccc(-c3cccnc3)cc1)[C@@H]2CO -1 / -86*
O=C(Nc1ccc(F)cc1)N[C@@H]1C[C@@H]2O[C@@H](CO)CC[C@@H]2O[C@@H]1CCc1ccc(C2=CCCC2)cc1 -5 / 16
COc1ccc2c3c([nH]c2c1)[C@@H](CO)N(Cc1ccccc1)CC31CCN(C(C)=O)CC1 / / 20
CCC(=O)Nc1ccc2c(c1)C(=O)N(C)[C@H]1CC[C@@H](CC(=O)NCc3ccccc3)O[C@H]1CO2 -14 -3 -3
C[C@@H]1CN([C@@H](C)CO)C(=O)c2cc(NC(=O)C3CC3)ccc2O[C@H]1CN(C)CC1CCCCC1 / 31 -89*
C[C@@H]1CCCCO[C@@H](CN(C)Cc2ccccc2)[C@@H](C)CN([C@H](C)CO)C(=O)c2cc(NC(=O)Nc3cccc4ccccc34)ccc2O1 0 / 32
COCC(=O)Nc1ccc2c(c1)C(=O)N(C)[C@@H]1CC[C@H](CC(=O)NCc3cccc(F)c3)O[C@H]1CO2 3 20 1
CO[C@H]1CN(C)C(=O)c2cc(NC(C)=O)ccc2OC[C@H](C)N(Cc2ccncc2)C[C@H]1C / -13 -80*
Cc1noc(C)c1S(=O)(=O)Nc1ccc2c(c1)CC(=O)N([C@@H](C)CO)C[C@@H](C)[C@@H](CN(C)C)O2 6 -12 9
CC(C)CC#Cc1cnc2c(c1)C(=O)N([C@@H](C)CO)C[C@H](C)[C@@H](CN(C)C(=O)Nc1ccccc1F)O2 -23 / -48
C[C@@H]1CCCCO[C@H](CN(C)C(=O)CCCN(C)C)[C@H](C)CN([C@@H](C)CO)C(=O)c2cc(NC(=O)Nc3ccc(C(F)(F)F)cc3)ccc2O1 / 62 -88*
COc1cccc(C#Cc2ccc([C@H]3[C@@H](CO)N4C(=O)CN(C(=O)c5ccccc5)C[C@H]34)cc2)c1 1 / -89*
SMILES C_diff_growth T_cruzi_growth Pf_Dd2_growth
C[C@@H]1CN([C@H](C)CO)C(=O)c2c(c3ccccc3n2C)-c2ccccc2CO[C@@H]1CN(C)S(=O)(=O)c1ccc(Cl)cc1 / 69 -81*
COCC(=O)N1[C@H](C#N)[C@H](c2ccccc2-c2ccccc2)[C@H]1CO -12 / 0
C[C@@H]1CCCCO[C@@H](CN(C)S(=O)(=O)c2ccc(Cl)cc2)[C@H](C)CN([C@@H](C)CO)C(=O)c2cc(NC(=O)c3ccccc3)ccc2O1 2 71 -70
C[C@@H]1CN([C@H](C)CO)C(=O)c2cc(NC(=O)Cc3ccccc3)ccc2O[C@@H](C)CCCCO[C@@H]1CN(C)C(=O)Nc1cccc2ccccc12 14 83 -92*
COCC(=O)N1[C@H](CO)[C@@H](c2ccccc2)C12CN(C(=O)c1ccccc1)C2 5 / 22
C/C=C/c1ccc([C@H]2[C@@H](C#N)N(C(=O)NC3CCCC3)[C@@H]2CO)cc1 0 52 -84*
COc1ccc2c3c([nH]c2c1)[C@@H](CO)N(Cc1ccccc1F)CC31CCN(C(=O)C2CC2)CC1 2 / -85*
C[C@H](CO)N1C[C@H](C)[C@@H](CN(C)C(=O)Nc2cccc3ccccc23)OCCCC[C@H](C)Oc2ccc(NS(C)(=O)=O)cc2C1=O -6 -10 -23
N#C[C@H]1[C@@H](c2ccc(C#CC3CCCCC3)cc2)[C@@H](CO)N1C(=O)Nc1ccc(F)cc1 67 / -3
CC(C)CC#Cc1cnc2c(c1)C(=O)N([C@@H](C)CO)C[C@H](C)[C@H](CN(C)C(=O)Nc1ccccc1F)O2 -4 / -22
C[C@H]1CCCCO[C@H](CN(C)C(=O)Nc2cccc3ccccc23)[C@@H](C)CN([C@@H](C)CO)C(=O)c2cc(NS(=O)(=O)c3ccccc3)ccc2O1 / / -63
CCCNC(=O)N1CCC2(CC1)CN(C(=O)c1ccncc1)[C@@H](CO)c1[nH]c3cc(OC)ccc3c12 4 / -31
COCC(=O)N(C)C[C@@H]1Oc2ncc(C#Cc3ccccc3)cc2C(=O)N([C@@H](C)CO)C[C@H]1C 0 36 23
C[C@@H]1CN([C@@H](C)CO)C(=O)c2cc(NC(=O)Cc3ccccc3)ccc2O[C@@H](C)CCCCO[C@H]1CN(C)S(=O)(=O)c1ccc(Cl)cc1 0 40 -76
COCC(=O)Nc1ccc2c(c1)C(=O)N(C)C[C@@H](OC)[C@@H](C)CN(Cc1cccc(F)c1)[C@H](C)CO2 / -1 -15
CO[C@@H]1CN(C)C(=O)c2ccc(NC(=O)c3nc4ccccc4s3)cc2OC[C@@H](C)N(Cc2cccnc2)C[C@H]1C 10 73 -90*

From PubChem BioAssay
